In PubChem BioAssay (NCI):
Compounds without any hit were thinned out: in the full panel of roughly 79,000, 15% have a hit. Activity calls are given as the source filed them. Cut-off read from the data, not from the text of the source: active = growth inhibition above about 70%; inactive = the rest.

Key:
[1] = NCI Yeast Anticancer Drug Screen. Data for the rad52 strain (AID 147);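 note: 0% = growth of vehicle-treated control cultures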; settings: S. cerevisiae rad52 mutant growth inhibition, stronger effect = higher value
How it was run: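 Read-out: growth inhibition versus vehicle-treated controls. Cells were a DNA repair-deficient yeast strain treated with compounds.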

[2] = NCI Yeast Anticancer Drug Screen. Data for the wt1 strain (AID 149);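 note: 0% = growth of vehicle-treated wt1 cultures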; settings: S. cerevisiae wt1 strain (SPY 50644) growth inhibition, stronger effect = higher value
How it was run: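 Using yeast strain wt1, compound-induced growth inhibition was determined against vehicle-treated cultures.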

[3] = NCI Yeast Anticancer Drug Screen. Data for the rad50EPP+ strain (AID 151);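 note: 0% = growth of vehicle-treated control cultures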; settings: S. cerevisiae rad50 mutant strain, stronger effect = higher value
How it was run: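 Growth inhibition read against vehicle controls in rad50EPP+ yeast, a strain altered in DNA damage repair, after compound exposure.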

[4] = NCI Yeast Anticancer Drug Screen. Data for the mgt1 strain (AID 153); settings: S. cerevisiae mgt1 mutant growth inhibition, stronger effect = higher value
How it was run: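 mgt1 yeast grown with test compound; read-out is growth inhibition versus vehicle-treated cultures.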

[5] = NCI Yeast Anticancer Drug Screen. Data for the rad50 strain (AID 155);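 note: 0% = growth of vehicle-only cultures of the same strain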; settings: S. cerevisiae rad50 strain growth inhibition, stronger effect = higher value
How it was run: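 Relative growth inhibition (compound vs vehicle) was measured in yeast with a defined repair-gene alteration.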

[6] = NCI Yeast Anticancer Drug Screen. Data for the mec2-1 strain (AID 157); settings: S. cerevisiae mec2-1 strain, stronger effect = higher value
How it was run: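 Yeast mec2-1 mutant treated with compound. Readout: growth inhibition vs vehicle controls.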

[7] = NCI Yeast Anticancer Drug Screen. Data for the sgs1 mgt1 strain (AID 161);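 note: 0% = growth of cultures given vehicle only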; settings: S. cerevisiae sgs1 mgt1 strain, stronger effect = higher value
How it was run: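 Genetically altered yeast, compound exposure, growth inhibition relative to vehicle.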

[8] = NCI Yeast Anticancer Drug Screen. Data for the CLN2oe strain (AID 163);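 note: 0% = growth of vehicle-only control cultures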; settings: S. cerevisiae CLN2oe strain, stronger effect = higher value
How it was run: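 Read-out: yeast growth inhibition, expressed relative to vehicle-only controls. The strain bears an engineered cell-cycle alteration.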

[9] = NCI Yeast Anticancer Drug Screen. Data for the cln2 rad14 strain (AID 165);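 note: 0% = growth equal to vehicle treated cultures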; settings: S. cerevisiae cln2 rad14 strain, stronger effect = higher value
How it was run: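 cln2 rad14 yeast strain; compound exposure; growth inhibition read vs vehicle controls.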

[10] = NCI Yeast Anticancer Drug Screen. Data for the bub3 strain (AID 167); settings: S. cerevisiae bub3 mutant strain, stronger effect = higher value
How it was run: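 Screening used yeast with an engineered genetic alteration affecting cell cycle control. Compound-exposed cultures were compared with vehicle cultures, and reduced growth was taken as inhibition.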

[11] = NCI Yeast Anticancer Drug Screen. Data for the wt2 strain (AID 169);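 note: 0% = growth of vehicle-treated yeast cultures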; settings: S. cerevisiae wt2 strain growth inhibition, stronger effect = higher value
How it was run: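 Read-out: growth inhibition versus vehicle-treated control cultures after compound exposure of the yeast strain.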

[12] = NCI Yeast Anticancer Drug Screen. Data for the mlh1 strain (AID 171);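 note: 0% = growth of vehicle-treated control cultures of the same strain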; settings: S. cerevisiae mlh1 strain growth inhibition, stronger effect = higher value
How it was run: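 Read-out: growth inhibition versus vehicle controls. Strain: engineered yeast with a defined DNA repair or cell cycle defect, compound-treated.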

[13] = NCI Yeast Anticancer Drug Screen. Data for the sgs1 strain (AID 173);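 note: 0% = growth of vehicle-only control cultures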; settings: S. cerevisiae sgs1 mutant, stronger effect = higher value
How it was run: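 Read-out: yeast growth inhibition relative to vehicle controls, following compound exposure of a strain with a defined DNA repair/cell cycle alteration.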

[14] = NCI Yeast Anticancer Drug Screen. Data for the mlh1 rad18 strain (AID 175); settings: S. cerevisiae mlh1 rad18 strain growth inhibition, stronger effect = higher value
How it was run: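 Yeast w/ defined DNA-repair lesions; compound exposure; growth vs vehicle controls → % inhibition.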

[15] = NCI Yeast Anticancer Drug Screen. Data for the rad18 strain (AID 177); settings: S. cerevisiae rad18 mutant growth inhibition, stronger effect = higher value
How it was run: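 Readout: growth inhibition vs vehicle controls. Cells: genetically altered yeast strain, DNA repair defect.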

[16] = at 5.0 µM (retest, dose inferred, filed as 0.5)
[17] = at 50.0 µM (retest, dose inferred, filed as 5.0)

Measured: growth inhibition

CO[C@H](/C(C)=C/C=C/C(C)=C/c1coc(C)n1)[C@H](C)[C@H]1C[C@@H](O)[C@@]2(C)O[C@H]2/C=C/[C@@H](C)[C@@H]2C[C@@H](CC(=O)O2)C[C@H]2O[C@@H]2C(=O)O1
active: [1]; at 100.0 µM 93% | [2]; at 100.0 µM 93% | [4]; at 100.0 µM 94% | [5]; [17] 89% | [5]; at 100.0 µM 93% | [6]; [17] 93% | [6]; at 100.0 µM 93% | [7]; [17] 91% | [8]; at 100.0 µM 88% | [10]; at 33.0 µM 89% | [10]; [17] 95% | [10]; at 50.0 µM 83.3% | [10]; at 100.0 µM 96% | [11]; at 33.0 µM 81% | [11]; at 100.0 µM 92% | [12]; at 100.0 µM 94% | [13]; at 100.0 µM 91% | [14]; [17] 89% | [15]; at 100.0 µM 92%
inactive: [1]; at 1.2 µM 6% | [1]; at 3.7 µM -2% | [1]; at 11.0 µM 14% | [1]; at 33.0 µM 17% | [2]; at 1.2 µM 7% | [2]; at 3.7 µM -2% | [2]; at 11.0 µM 2% | [2]; at 33.0 µM 15% | [3]; at 1.2 µM -17% | [3]; at 3.7 µM -9% | [3]; at 11.0 µM -21% | [3]; at 33.0 µM -8% | [3]; at 100.0 µM -23% | [4]; at 1.2 µM -4% | [4]; at 3.7 µM -14% | [4]; at 11.0 µM -6% | [4]; at 33.0 µM 24% | [5]; at 1.2 µM -6% | [5]; at 3.7 µM -15% | [5]; [16] -9% | [5]; at 11.0 µM -26% | [5]; at 33.0 µM 4% | [5]; at 50.0 µM 39.1% | [6]; at 1.2 µM -9% | [6]; at 3.7 µM -5% | [6]; [16] -9% | [6]; at 11.0 µM -16% | [6]; at 33.0 µM 16% | [6]; at 50.0 µM 49.2% | [7]; [16] 15% | [7]; at 50.0 µM 20.6% | [8]; at 1.2 µM -24% | [8]; at 3.7 µM -17% | [8]; at 11.0 µM -13% | [8]; at 33.0 µM 1% | [9]; [16] 8% | [9]; [17] 54% | [9]; at 50.0 µM 19.4% | [10]; at 1.2 µM -19% | [10]; at 3.7 µM -10% | [10]; [16] 37% | [10]; at 11.0 µM 9% | [11]; at 1.2 µM -12% | [11]; at 3.7 µM -4% | [11]; at 11.0 µM -6% | [12]; at 1.2 µM 10% | [12]; at 3.7 µM 7% | [12]; at 11.0 µM 11% | [12]; at 33.0 µM 44% | [13]; at 1.2 µM 1% | [13]; at 3.7 µM 2% | [13]; at 11.0 µM -6% | [13]; at 33.0 µM 8% | [14]; [16] -9% | [14]; at 50.0 µM 33.4% | [15]; at 1.2 µM 0% | [15]; at 3.7 µM -12% | [15]; at 11.0 µM -14% | [15]; at 33.0 µM 6%

O=C1c2ccc3ccccc3c2CCC1N1CCCCC1 (stereo not drawn)
inactive: [1]; at 1.2 µM 4% | [1]; at 3.7 µM 16% | [1]; at 11.0 µM 41% | [2]; at 1.2 µM 3% | [2]; at 3.7 µM 11% | [2]; at 11.0 µM 9% | [2]; at 33.0 µM 27% | [3]; at 1.2 µM 32% | [3]; at 3.7 µM 53% | [4]; at 1.2 µM 3% | [4]; at 3.7 µM 10% | [4]; at 11.0 µM 21% | [5]; at 1.2 µM 2% | [5]; at 3.7 µM 8% | [5]; [16] 9% | [5]; at 11.0 µM 16% | [6]; at 1.2 µM 0% | [6]; at 3.7 µM 11%
active: [1]; at 33.0 µM 81% | [1]; at 100.0 µM 98% | [2]; at 100.0 µM 97% | [3]; at 11.0 µM 77% | [3]; at 33.0 µM 85% | [3]; at 100.0 µM 98% | [4]; at 33.0 µM 76% | [4]; at 100.0 µM 98% | [5]; at 33.0 µM 73% | [5]; [17] 97% | [5]; at 50.0 µM 98.9% | [5]; at 100.0 µM 98%
